Experiments:
Experiment in all cases: PBM binding z-score (relative to random genomic background probes); higher = stronger binding; sequences stand for … in GC…GCGATTGACAGCGTAGAATGAAGG
[1] = tested on: RARb homodimer (NR concentration 270 nM)
Procedure, shortened: (§1)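 Custom Agilent 4×180K protein-binding microarrays carried double-stranded probes. Their 34-nt variable regions held direct-repeat seeds, single-nucleotide variants, half-site ablations and random human genomic background sequences. Arrays were incubated 1 h with ligand-free nuclear receptor dimers in PBS pH 7.4, 2% milk, 0.02% Triton X-100, 1 mM DTT, 0.2 mg/mL BSA and 0.4 mg/ml salmon testes DNA. Antibodies against each partner (one per run) detected binding, and scanned fluorescence was regression-normalized. Binding z-scores use random background probes as reference.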

[2] = tested on: RARg:RXRa (NR concentration 270 nM, RXRa partner concentration 90 nM)
Procedure, shortened: as §1

[3] = tested on: RARg homodimer (NR concentration 270 nM)
Procedure, shortened: as §1

[4] = tested on: RXRa DBDmut IVT, anti-RXR (DBD mutation: RXRa K156A/R161A, NR concentration 90 nM)
Procedure, shortened: as §1

[5] = tested on: RXRa homodimer (NR concentration 180 nM)
Procedure, shortened: as §1

[6] = tested on: THRa:RXRa (NR concentration 90 nM, RXRa partner concentration 90 nM)
Procedure, shortened: as §1

[7] = tested on: THRa homodimer (NR concentration 90 nM)
Procedure, shortened: as §1

[8] = tested on: VDR homodimer (NR concentration 270 nM)
Procedure, shortened: as §1

Sequence | PBM binding z-score [1] | PBM binding z-score [2] | PBM binding z-score [3] | PBM binding z-score [4] | PBM binding z-score [5] | PBM binding z-score [6] | PBM binding z-score [7] | PBM binding z-score [8]
CGAACGAGGGCATGAGTTGATAACAAATGCCGAT | 0.641 | 1.37 | 1.59 | 2.64 | 1.05 | 1.19 | -0.0778 | 1.48
TCTAGTTGGTCAAAGGTCGCACACTCGAAATGCG | 3.14 | 4.78 | 2.91 | 1.27 | 5.6 | 2.48 | 0.836 | 1.26
TCATATAGGTAACTGCTAGGTGAAAGTCCGATCT | 0.607 | 0.501 | 0.315 | 1.53 | 0.853 | 1.43 | 0.668 | 0.0262
ACAGACAGCTGAGTGAAGGTAACTCAGCTGGACG | -0.758 | -0.23 | -0.426 | -0.997 | 0.00757 | -0.178 | -0.586 | -0.66
TAGCCTAGGTCATGCGGGCTAGTATAGTGTCGGC | 2.99 | 3.77 | 3.75 | 0.197 | 2.92 | 3.15 | 0.88 | 0.2
ATATGTAGGTTATCGGGCCATTCAGTTTGCGCAT | 1.07 | 0.874 | 0.93 | 0.832 | 0.911 | 1.24 | 0.971 | 1.34
ACTAGCAGGCCAAGTTTGGCTCACTCAAACAAAG | -0.243 | -0.36 | -0.0918 | -0.118 | -0.415 | -0.267 | -0.863 | -0.448
ACTATTAGTTGACTTAGGGCCACCGATACGACGC | 0.765 | 0.549 | 0.739 | 0.785 | 0.774 | 2.48 | 0.956 | 0.47
ATCTCTAGGTCAAGTTCAGTGAAAGATCGATAGA | 3.89 | 4.93 | 5.92 | 2.98 | 3.73 | 3.44 | 2.16 | 3.44
ATCGAGAGGTCGACGAGGTGAGTATACACCGTTT | 1.94 | 3.1 | 2.85 | 1.07 | 3.46 | 3.58 | 0.777 | 1.52
ATCTCTAGGAAAAGTTCAGTGAAAGATCGATAGA | 2.13 | 1.53 | 1.87 | 1.03 | 0.695 | 0.532 | -0.316 | 1.66
CCTCGGAGGACACAAGGTCAGAGCTGTCCGCTTT | 3.68 | 3.85 | 3.74 | 0.757 | 2.07 | 3.65 | 1.57 | 0.992
CCTGCTAGGTCATGGACAGCTAATCTACAGTATG | 2.73 | 4 | 4.68 | 1.85 | 3.17 | 2.9 | 0.931 | 0.0193
GCTAGTTGGGCAGTAAAAGGTCACACACCGGTCG | 5.15 | 5.03 | 4.7 | 0.364 | 5.38 | 3.49 | 1.62 | 1.66
ATATGTAGGTTAGCTGGGGTCACTCAGACTAGGC | 4.11 | 4.29 | 3.51 | 1.52 | 5.23 | 5.18 | 3.2 | 2.95
AGTCAAAGTTCAGGACCAGGTAACGTAAAGCACG | 3 | 4.41 | 4.51 | 2.84 | 2.91 | 3.14 | 0.673 | 1.72
TTTATTAGTTGATTAGGGCAACCGAAACAGCGGA | 0.918 | 0.811 | 0.769 | 0.442 | 0.586 | 0.999 | 0.89 | 0.951
CTACCAAGGTGAAGAAGGTCGTTGATTACTATTC | 1.74 | 1.35 | 1.07 | 0.727 | 1.34 | 2.13 | 0.885 | 1.34
TGAATGAGTTTAAAGATCAGGGAACGTGGCGTCG | -0.301 | 0.427 | 0.222 | 3.12 | 0.84 | -0.0905 | -0.483 | 2.88

Sequence | PBM binding z-score [1] | PBM binding z-score [2] | PBM binding z-score [3] | PBM binding z-score [4] | PBM binding z-score [5] | PBM binding z-score [6] | PBM binding z-score [7] | PBM binding z-score [8]
CGATCTAGGTCATCCAGGACAGTGAATACATTGA | 3.01 | 4.03 | 4.66 | 2.18 | 2.71 | 3.78 | 2.35 | 2.06
AGAACGATGGCAATGAGTTGATAGCACGGGTGGC | -1.04 | -0.249 | 0.108 | -0.297 | 0.0313 | -0.986 | -0.999 | -0.0604
AATACAGGGGCACTAGGCCAGAGTAGGTACGAAT | 0.82 | 0.814 | 0.835 | 0.764 | 0.611 | 0.473 | -0.285 | 0.185
ATCGAAAGGTCGATGAGGTGAGTATACACCGTTT | 2.52 | 3.5 | 3.32 | 0.841 | 3.56 | 3.75 | 0.943 | 1.17
CCTCTTAGTTGACCATAAGGGCAACCGAAGCTCG | 2.25 | 1.17 | 1.15 | 0.285 | 0.712 | 2.07 | 1.59 | 0.985
TCTCTTAGTTGAAGGGCAACCGACGAGTCCGTTT | 1.22 | 0.587 | 0.371 | 1.52 | 0.71 | 0.283 | 0.0407 | 1.24
CGTCCAAGGTCATAGGAGGTGAGTGAAGACAGAT | 4.33 | 5.74 | 5.64 | 3.53 | 5.36 | 5.3 | 2.93 | 2.82
AGCATGAGGTTATTAAGATCAGGGAATTGCGGTC | 0.785 | 1.38 | 1.03 | 1.99 | 1.77 | 2.19 | 0.867 | 1.59
TCAGACGGGTGAAGGTAACTCAGGTACGCAGTCG | 0.122 | 0.19 | 0.0578 | 0.65 | 0.866 | 1.28 | -0.229 | -0.187
CCGACTGGGGCAGAAAGGTCACCATACCATCCGG | 5.15 | 5.42 | 5.69 | -0.33 | 5.7 | 3.2 | 1.38 | 1.86
GCATATAGGTAATACAAAGTGAAAGTCCGATTGT | -0.658 | 0.129 | 0.264 | 0.278 | 0.0953 | 0.0465 | -0.756 | -0.321
TCGAGTAGGTTAGCAATGGGGCATTCAGCTTTCT | 0.353 | 0.194 | -0.0673 | 0.158 | 0.129 | -0.27 | -0.716 | -0.45
TCATATAGGTAAATGCTAGGTGAAAGTACGATCT | 0.7 | 0.683 | 0.548 | 1.67 | 1.26 | 1.6 | 0.701 | 0.431
GTACCAAGGTGAATAGCTCGTTGATGAGTAGGCG | 0.121 | 0.285 | 0.489 | -0.348 | 0.453 | 1.15 | 0.236 | -0.63
ATAATGAGGTTATTAAGATCAGGGAATTGCGGTC | 0.912 | 1.39 | 1.21 | 2.09 | 1.88 | 2.3 | 0.964 | 1.8
GCAGACAGGTGAAACGCAGTTAACTCAGGGTGGC | -0.134 | 0.384 | 0.0446 | -0.62 | 0.577 | 0.459 | -0.813 | -0.764
TTACCAAGGTGAGCTGAGGTCGTTGTTCCAACTC | 1.84 | 1.31 | 0.592 | 0.437 | 1.42 | 4.75 | 2.02 | 2.12
ATATGTAGGTTAGCTGGGGCCATTCAGACTAGGC | 1.17 | 0.84 | 0.74 | 0.565 | 0.845 | 4.13 | 0.768 | 0.832
GCATATAGGTAATACAAGGTTAAAGTCCGATTGT | 1.42 | 0.95 | 0.775 | 0.599 | 1.39 | 4.03 | 0.575 | 0.898

Sequence | PBM binding z-score [1] | PBM binding z-score [2] | PBM binding z-score [3] | PBM binding z-score [4] | PBM binding z-score [5] | PBM binding z-score [6] | PBM binding z-score [7] | PBM binding z-score [8]
CGTCAATGTTCAACTAAGGTAACGTAAAGCACGC | 0.643 | 0.459 | 0.531 | 0.651 | 0.456 | 3.46 | 2.04 | 0.309
TCTTTTAGTTGAAGGGCAACCGACGAGTCCGTTT | 1.24 | 0.599 | 0.744 | 1.5 | 0.842 | 0.355 | -0.174 | 1.29
TCTTGTAGATCAAGTAGGTTAAGAAAGCCTGAGT | 0.305 | 0.0366 | -0.106 | 0.547 | 0.304 | 0.372 | -0.238 | 0.191
ATCTCTAGGTAACCAAGTTTAGTGAATGCCGAAC | 0.287 | 0.383 | 0.348 | 0.384 | 0.298 | 0.78 | 0.672 | 0.855
TCGAGTAGGTTACCAATGGGGCATTCAGCTTTCT | 0.636 | 1.2 | 0.445 | 0.401 | 0.5 | 0.261 | -0.612 | -0.59
AGTCGAAGTTCATCTAGGTAACGTAAGATATGCT | 2.11 | 2.84 | 3.19 | 3.88 | 1.91 | 2.31 | -0.00664 | 3.81
TCTTGTAGATCAATAGAGGTTAAGACAGTGCGCT | 1.01 | 0.969 | 0.534 | 0.854 | 1.44 | 2.36 | -0.216 | 0.0474
TCATATAGGTTAATGCTAGGTGAAAGTCCGATCT | 1.41 | 1.98 | 1.16 | 1.64 | 1.48 | 2.53 | 1.08 | 0.748
CGAACTAGGTCAGAACACGACAGTGAAGGATGAT | 1.84 | 2.55 | 3.06 | 0.593 | 1.39 | 1.31 | 0.186 | -0.122
TTACCAAGGTGAGCGGAGGTCGTTGATCCAACTC | 1.72 | 1.31 | 1.18 | -0.227 | 1.44 | 3.73 | 0.656 | 0.886
CTCGGAAGGTCGTGCTCAGGTGAGTATACCAAAC | 1.95 | 3.34 | 2.31 | 1.18 | 2.37 | 3.59 | 1.15 | 0.743
GCGACTGGGGCATCAGCAGGTTACAATAACTTAA | 0.719 | 0.817 | 0.522 | -0.00722 | 0.334 | 0.895 | 0.0253 | -0.0954
TAGCCTAGGTCAGATCGGGCCAGCATACGCTATA | 2.06 | 2.68 | 3.52 | -0.834 | 1.72 | 4.27 | 0.0653 | -0.746
TCAGACAGGTGAAGGTAACTCAGGTACGCAGTCG | 1 | 0.581 | 0.551 | 1.37 | 0.995 | 1.48 | 0.516 | 0.357
GCTAGTTGGTCAGTAAAAGGTCAAACACCGGTCG | 5.05 | 5.65 | 4.86 | 0.64 | 5.59 | 3.51 | 1.2 | 1.98
CCGACTGGGGCAGACAGGTTACCATACCATCCGG | 0.849 | 0.341 | 0.456 | -0.96 | 0.238 | -0.0397 | 0.0396 | -0.23
CCTGCTAGGTCATGGTCACCTAATCTACAGTATG | 3.43 | 4.1 | 4.93 | 1.77 | 3.5 | 3.13 | 1.78 | 0.622
CCTTCCGGGTCACGAGGTTATAGCACGACGAGCG | 4.02 | 6.06 | 5.4 | 1.68 | 7.05 | 4.22 | 2.95 | 2.57
GCTATTAGTTAAAAGGGCAACCGAATGATTCTCG | 2.21 | 1.08 | 1.32 | 0.572 | 0.904 | 0.641 | -0.221 | 0.339
